# Measurements as given in PubChem BioAssay AID1159580 (chemical genetic matrix, 2015).
# Among all 5,500 compounds or so, about 2,000 (36%) were called active. Not shown: some 18% with an inconclusive outcome. This is one part of the list. A number with no mark means an inactive call. Cut-off read from the data, not from the text of the source: active = normalized growth mostly below about 0.91 (no sharp cut-off); inconclusive = no clear call, values can overlap the other calls; inactive = mostly above about 0.92.
# Test: chemical genetic growth profiling, strain panel (AID 1159580);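 note: tested at 20 µM; growth read once vehicle control cultures reached saturation at 30 °C; 1 = growth at the plate median or of vehicle wells; lower values mean less growth of the strain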
# Conditions: S. cerevisiae deletion strains, growth OD
structure (smiles),measurement,setting,value
C[C@]12CCC(=O)C=C1CC[C@@H]1[C@@H]2[C@@H](O)C[C@@]2(C)[C@H]1CC[C@]2(O)C(=O)COC(=O)CCC(=O)O,normalized growth,"locus YAL040C, strain CLN3, hits give low values",1.11 [resistant] (active)
same,normalized growth,"locus YCL061C, strain MRC1 (second series), hits give low values",1
same,normalized growth,"locus YDR363W, strain ESC2, hits give low values",1
same,normalized growth,"locus YER002W, strain NOP16, hits give low values",0.982
same,normalized growth,"locus YGR078C, strain PAC10, hits give low values",1.01
same,normalized growth,"locus YNL175C, strain NOP13, hits give low values",1.01
same,normalized growth,"locus YNL197C, strain WHI3, hits give low values",1.01
same,normalized growth,"locus YNL224C, strain SQS1, hits give low values",0.994
same,normalized growth,"locus YNL322C, strain KRE1, hits give low values",0.996
same,normalized growth,"locus YOR083W, strain WHI5 (second series), hits give low values",0.972
same,normalized growth,"locus YPL241C, strain CIN2, hits give low values",0.999
